Results: PubChem BioAssay (NCI)
The panel holds about 79,000 compounds, 15% with a hit somewhere; the sample as a whole holds those more often. Unmarked numbers belong to inactive results. Activity calls are given as the source filed them. Rule as the data show it: active = growth inhibition above about 70%; inactive = the rest.

Key:
[1] = NCI Yeast Anticancer Drug Screen. Data for the rad50 strain (AID 155);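 also: 0% = growth of vehicle-only cultures of the same strain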; conditions: S. cerevisiae rad50 strain growth inhibition; at 50.0 µM; stronger effect = higher value
Outline: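 A DNA repair-deficient yeast mutant serves as the test organism; compound-induced growth inhibition is calculated against vehicle-treated cells.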

[2] = NCI Yeast Anticancer Drug Screen. Data for the mec2-1 strain (AID 157); conditions: S. cerevisiae mec2-1 strain, at 50.0 µM, stronger effect = higher value
Outline: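 Strain: mec2-1 (DNA repair/cell cycle alteration). Compound exposure, then growth measured; inhibition expressed relative to vehicle.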

[3] = NCI Yeast Anticancer Drug Screen. Data for the sgs1 mgt1 strain (AID 161);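 also: 0% = growth of cultures given vehicle only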; conditions: S. cerevisiae sgs1 mgt1 strain, at 50.0 µM, stronger effect = higher value
Outline: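 Inhibition of yeast growth, normalised to vehicle-treated controls, is reported for a strain bearing genetic alterations in DNA damage repair.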

[4] = NCI Yeast Anticancer Drug Screen. Data for the cln2 rad14 strain (AID 165);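 also: 0% = growth equal to vehicle treated cultures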; conditions: S. cerevisiae cln2 rad14 strain, at 50.0 µM, stronger effect = higher value
Outline: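 Compounds are applied to the cln2 rad14 yeast strain, and growth is then compared with that of vehicle-treated cultures to give inhibition.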

[5] = NCI Yeast Anticancer Drug Screen. Data for the bub3 strain (AID 167); conditions: S. cerevisiae bub3 mutant strain, at 50.0 µM, stronger effect = higher value
Outline: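 Inhibition values come from growth of compound-treated mutant yeast normalised to vehicle-treated controls.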

[6] = NCI Yeast Anticancer Drug Screen. Data for the mlh1 rad18 strain (AID 175); conditions: S. cerevisiae mlh1 rad18 strain growth inhibition; at 50.0 µM; stronger effect = higher value
Outline: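 Read-out is yeast growth inhibition, calculated against vehicle-only controls. The compound was applied to a strain engineered with DNA damage repair alterations.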

SMILES | growth inhibition [1] | growth inhibition [2] | growth inhibition [3] | growth inhibition [4] | growth inhibition [5] | growth inhibition [6]
O=C1/C(=C/c2ccc3c(c2)OCO3)CCC1CN1CCOCC1 (configuration not stated) | 91.2% (active) | 94.1% (active) | 90.8% (active) | 92.7% (active) | 90.2% (active) | 90.5% (active)
CC1CCC2(OC1)OC1CC3C4CCC5CC(O)CCC5(C)C4C(=O)C(O)C3(C)C1C2C (configuration not stated) | 39.5% | 17.9% | 49% | 16.7% | 14.5% | 41%
N#CCCCCCCCCCCC(=O)O | -24.6% | -55.9% | 1.95% | 1.45% | -59.4% | -10.2%
CC(=O)OCCSSCCOC(C)=O | -4.9% | -26.4% | 13% | 6.55% | -1.9% | -3.75%
CC1Cc2ccc(OCC(O)CO)cc2C1=O (configuration not stated) | 7.35% | 1.8% | 11.1% | 15.1% | -0.2% | 1.7%
C1=CCSC(Nc2ccccc2)=NC1 | 7.65% | 3.35% | -7.05% | -2.6% | 0.75% | -5.85%
Cc1cc(C(C)C)c(C)cc1C(C)C | -18.9% | -4.25% | -14.4% | -7% | -6.2% | -4.15%
COc1ccc(-c2c3ccccc3c(-c3ccc(OCCCCCBr)cc3)c3ccccc23)cc1 | -10.4% | -10.7% | -10.6% | -30.1% | -22.5% | 1.4%
CCOC(=O)[C@H](Cc1ccccc1)NC(=O)c1nc[nH]c1[N+](=O)[O-] | -10.1% | -9.25% | -31.1% | 5.6% | 1.2% | -34%
O=C(NNC(=O)c1ccccc1Br)c1ccccc1 | -17.6% | -45% | -5.4% | 3.45% | -21.5% | -23.6%
Ic1ccc([I+]c2ccc(I)cc2)cc1 | 94.4% (active) | 94.2% (active) | 97% (active) | 93.5% (active) | 94.3% (active) | 90.8% (active)
O=C(O)/C=C\c1ccc(OC(=O)c2ccccc2)cc1 | -1.1% | -12.6% | -21% | -24.6% | -4.95% | 33.1%
C=CCOCn1ccc(N)nc1=O | -3.3% | -0.55% | 1.8% | 7% | -6.05% | -2.95%
Cc1ccc(CS(=O)(=O)c2ccc(C)cc2)cc1 | -3.3% | -0.45% | -4.2% | -36.8% | -22.9% | -2.35%
O=C(Oc1c(Cl)cc([N+](=O)[O-])cc1[N+](=O)[O-])Sc1ccccc1 | 99.4% (active) | 99.7% (active) | 99.5% (active) | 99.2% (active) | 99.5% (active) | 99.5% (active)
O=C1C=C(Nc2nc(C(=O)O)cc(=O)[nH]2)c2ccccc2C1=O | 8.7% | -15.2% | -29.3% | 15.9% | -25.6% | -24.6%
CCOC(=O)/C=C/CI | 12.8% | -34.5% | 10.4% | 8.4% | 13.5% | 16.2%
CC(C)(C)OC(=O)N(CCCN)CCCCN(CCCN)C(=O)OC(C)(C)C | 8.45% | -9.5% | 5.25% | 12.8% | -5.55% | -62%
CC1Cn2c(nccc2=O)S1 (configuration not stated) | -15.1% | -14.2% | -33.4% | 1.9% | 3.5% | -29.1%
COc1cc(C(=O)O)cc(OC)c1OC(C)=O | 6.65% | -7% | 3.8% | 9% | -34.7% | -8.65%
CC(C)CCC(=O)C(C)C | 19.7% | -9.55% | 13.2% | 11.5% | 10.8% | 15.2%

SMILES | growth inhibition [1] | growth inhibition [2] | growth inhibition [3] | growth inhibition [4] | growth inhibition [5] | growth inhibition [6]
CC1(C)C=C(C(Br)c2ccc(Cl)cc2)C(=O)c2ccccc21 (configuration not stated) | 96.8% (active) | 97.4% (active) | 98.2% (active) | 94.7% (active) | 88.2% (active) | 98.2% (active)
Nc1[nH]nc2nc3n(c(=O)c12)CCCCC3 | 7.1% | 19.7% | 5.6% | 5.55% | -5.75% | -4.15%
CCOC(=O)c1ccc(C=O)cc1 | 15.5% | -5.75% | -4.95% | 6.25% | -5.8% | -11.5%
COc1ccc(C2C3=C(COC3=O)OC(C)(C)Oc3cc4c(cc32)OCO4)cc1 (configuration not stated) | -3% | 0.85% | 13.7% | 6.5% | 36.1% | -19.9%
O=C(O)c1ccccc1NC(C(=O)O)c1ccccc1 (configuration not stated) | -13.1% | -4.25% | -27.4% | 9.1% | -18.9% | -11.7%
CC1=C(C(=O)Nc2ccc(C)cc2)C(c2cccc([N+](=O)[O-])c2)C(C(=O)Nc2ccc(C)cc2)=C(C)N1 | 14.9% | 24.3% | 22.5% | 13.8% | 41% | 4.35%
C=CCNC(=S)N/C=C\c1c(C(=O)O)cc([N+](=O)[O-])cc1[N+](=O)[O-] | -7.85% | -24.1% | -31.2% | -23.2% | 3.2% | 5.6%
CCCCCCCCCCCCCCNCCCCCCCCCCCCCC | 21% | -9% | 23.8% | 32.2% | 17.1% | 17.4%
CC(C)CC(O)(CC(C)C)C(CCC(=O)Nc1ccccc1)C(=O)Nc1ccccc1 (configuration not stated) | 26.1% | 11.9% | 1.9% | -52.1% | -8.5% | 7.6%
CSc1nc(-c2ccccc2)c2c(n1)-c1ccccc1CC2 | -4.95% | -6.1% | 3.05% | -2.4% | 17.9% | -2.35%
CC(C)OC(=O)NCc1cccs1 | -10.1% | -2.6% | 6.7% | -92.8% | 1.7% | -11.1%
O=S(/C=C/C=C/S(=O)(=O)c1ccccc1)c1ccccc1 (configuration not stated) | 18.1% | 24.2% | 30.5% | 19.3% | 43.4% | 74% (active)
CC(=O)OCC(OC(C)=O)C(OC(C)=O)C(OC(C)=O)c1cnn(-c2ccccc2)n1 (configuration not stated) | 4.05% | 12.7% | -20% | -22.8% | 5.6% | 6%
Cc1ccc(-c2nc3scc(C)n3n2)cc1 | 0.85% | 6.6% | -4.5% | -29% | 7.65% | 8.85%
CCOCCOc1nc(C)cc(C)c1C#N | -30.9% | -41.5% | -8.05% | -6.4% | -29.5% | -20.9%
CC(=O)Nc1c(Nc2ccccc2)[nH]c(C)nc1=S | -5.55% | -9.35% | -0.25% | -17.4% | -3.1% | -9.8%
CCC1CCC(C(C)(C)C)C(=O)C1 (configuration not stated) | 6.45% | 1.75% | 2.55% | -11.3% | 3.7% | -4%
O=C(CC(O)(CCc1ccccc1)c1ccccc1)N1CCC(O)(c2ccccc2)CC1 (configuration not stated) | 97.2% (active) | 98.5% (active) | 98.2% (active) | 97.6% (active) | 97.8% (active) | 98.2% (active)
COC(=O)c1cccc2c(N)c(N)cc(C(=O)OC)c12 | 17.5% | 18.2% | 24.8% | 28.2% | 9.3% | 31.4%
Cc1ccc2ccccc2[n+]1CC(=O)c1ccc([N+](=O)[O-])cc1 | -16.8% | -30.8% | -9.3% | 9.95% | -11.2% | -12.4%
c1ccc(C2=NN(c3ccccc3)C3C4CCC(C4)C23)cc1 (configuration not stated) | -5.6% | 8.15% | -6.2% | -49% | 13.8% | 12.1%
